For 90 molecules, inhibition results are on record in PubChem BioAssay AID372 (MTDP, 2006).

Hit rate of the full screen: of about 100,000 compounds, about 770 (0.77%) were called active. The full list was thinned out, with actives kept by preference. Values without a mark were called inactive. No stated cut-off is given here; in the data, active means inhibition above about 50%; inactive means the rest.

For this assay, the target named is Gag-Pol polyprotein (Human immunodeficiency virus type 1 group M subtype B (isolate HXB2)) (UniProt P04585). In words: RNase H inhibition, HIV 1 Gag Pol polyprotein, FRET biochemical assay, screening (AID 372). As to conditions: HIV-1 RT RNase H, FRET RNA/DNA substrate fluorescence; at 10 µM; hits give high values.
The term inhibition denotes the percentage by which the read-out fell short of the control. As for `O=C(CSc1cc(Cl)ccc1Cl)Nc1cccc(C(F)(F)F)c1`, the inhibition is 9%. The value for `Cc1cccc(/C=N/NC(=O)c2ccccc2)c1` was 0%. The value for `COc1ccccc1CC(=O)Nc1ccc(F)cc1F` was 55% (active); that for `CC(=O)Nc1ccc2oc(-c3ccc(Cl)cc3)nc2c1` was 9%; that for `Cc1cc(C)c(NC(=O)C(C)Sc2nnc(-c3cccc(F)c3)n2-c2ccccc2)c(C)c1` (stereo not given) was 54% (active). The value for `CCOc1ccc(N2C(=O)NC(=O)/C(=C\c3ccc(Br)o3)C2=O)cc1` was 1%. Consider `CCOc1cc(C=C2C(=O)NC(=O)NC2=O)ccc1OCc1cccc2ccccc12`, for which the inhibition was 43%. Take `Cc1ccc2oc(-c3ccc(NC(=O)COc4ccc(Br)cc4)cc3)nc2c1`: the inhibition was 59% (active). The value for `O=C(Nc1ccccc1Cl)ON=C1c2ccccc2-c2ccccc21` was 43%; that for `O=C(N/N=C/c1ccc2ccccc2c1)c1ccc(O)cc1` was 12%. For `O=c1oc2ccc3ccccc3c2cc1-c1nnc(NCc2ccc(F)cc2)s1`, the inhibition was 60% (active). On to `Cc1ccc(N2NC(=O)/C(=C/c3ccc(Br)cc3)C2=O)cc1C`, for which the inhibition is 15%. The value for `O=C(N/N=C/c1ccc(/C=N/NC(=O)c2cccc(I)c2)cc1)c1cccc(I)c1` was 53% (active); that for `O=c1c(-c2ccccc2Cl)coc2c(O)c(O)ccc12` was 55% (active). The value for `O=C(Nc1ccc2c(c1)C(=O)c1ccccc1C2=O)c1ccccc1` was 15%; that for `COc1ccc2ccccc2c1C=Nc1ccc(C)cc1O` was 27%; that for `C=C(C)c1cccc(C(C)(C)NC(=O)NCc2ccco2)c1` was 9%.

On to `O=C(Nc1ccc(Cl)cc1)Nc1ccc(-c2nc3ccccc3s2)cc1`, for which the inhibition is 17%. In the case of `O=C(/C=C/c1ccco1)Nc1nc(-c2ccc(Br)cc2)cs1`, the inhibition is 15%.

For the molecule `CC1CC(Nc2ccccc2)c2ccccc2N1` (stereo not given), the inhibition is 0%. As for `CC(C)(C)c1cc(/C=N/NC(=O)c2ccccc2O)cc(C(C)(C)C)c1O`, the inhibition is 25%. As for `Cc1c(C(=O)Oc2ccc3c(c2)C(C)CC(C)(C)N3)cccc1[N+](=O)[O-]` (stereo not given), the figure is 21%; as for `Oc1c(Br)ccc(Cl)c1C=Nc1cccc2nsnc12`, 8%; as for `O=C(COc1cccc(Br)c1)N/N=C/c1ccc(Cl)cc1`, 7%. Turning to `Cc1ccc(-c2nc3ccccc3s2)cc1NC(=O)c1ccc(Cl)c([N+](=O)[O-])c1`, the inhibition is 3%.

Take `COc1cc(C2C(C(=O)Nc3cccc(C)n3)=C(C)NC3=C2C(=O)CC(C)(C)C3)cc(OC)c1OC` (stereo not given): the inhibition is 7%.

As for `C=CCNC(=O)Nc1ccc2nc3c4ccccc4c4ccccc4c3nc2c1`, the inhibition is 51% (active). The value for `CCCCOc1ccc(C(=O)N2CCCc3ccccc32)cc1` was 13%. As for `CCc1ccc2oc(-c3ccc(C)c(NC(=O)COc4ccc(Cl)cc4)c3)nc2c1`, the figure is 52% (active); as for `Clc1ccc(OCCOCCOc2cccc3cccnc23)c2ccccc12`, 45%. The value for `Cc1sc2nc(SCC(=O)NCCO)[nH]c(=O)c2c1C` was 2%. For the molecule `O=C(COc1ccccc1Cl)Nc1cccc(NC(=O)c2ccccc2)c1`, the inhibition was 6%. In the case of `Clc1cccc(Cl)c1OCCCN1CCCC1`, the inhibition was 7%. With `COc1ccc(OC)c(NC(=O)C(=O)NCc2ccncc2)c1`, the inhibition is 26%. The value for `O=C(N/N=C\c1ccc([N+](=O)[O-])cc1)c1cccc2cc[nH]c12` was 8%. The value for `Cc1cc(C=C2C(=O)NC(=S)NC2=O)c(C)n1-c1cccc(Cl)c1` was 28%; that for `O=C1C(Cc2ccccc2)S/C(=N/N=C/c2cccc([N+](=O)[O-])c2)N1c1ccccc1` (stereo not given) was 20%; that for `N#Cc1cc2c(N)c(C(=O)c3ccccc3)sc2nc1N` was 8%. On to `Cc1ccc(-n2nc3cc(C)c(NC(=O)c4ccc([N+](=O)[O-])cc4Cl)cc3n2)cc1`, for which the inhibition is 0%. For the molecule `COc1cc(C(=S)N2CCC(C)CC2)ccc1O`, the inhibition is 7%.

Regarding `Cc1cc2nn(-c3ccccc3)nc2cc1NC(=O)c1ccc([N+](=O)[O-])cc1Cl`, the inhibition is 22%. As for `O=C1NC(=S)S/C1=C\c1ccc(N2CCCC2)cc1`, the figure is 54% (active); as for `Cc1ccc(NC(=S)NC(=O)/C=C/c2ccccc2)cc1C`, 9%. As for `O=[N+]([O-])c1ccc(NCCCNS(=O)(=O)c2ccc(Cl)cc2)cc1`, the figure is 8%; as for `O=C(CSc1nnnn1-c1ccccc1)Nc1ccc(C(=O)O)cc1`, 0%; as for `COc1ccc(Br)cc1C(=O)Nc1ccc(Cl)cn1`, 26%. The value for `COc1cc(C(=O)N/C(=C/c2ccco2)C(=O)Nc2ccccc2)cc(OC)c1OC` was 9%; that for `Cc1cc(NC(=O)c2ccc(C(C)(C)C)cc2)ccc1NC(=O)c1ccccc1` was 7%; that for `COc1ccc(/C=C/C(=O)Nc2ncc(Cc3ccccc3Cl)s2)cc1` was 54% (active).

Take `CCCOc1cccc(/C=C2\N=C(c3ccc(F)cc3)OC2=O)c1`: the inhibition was 11%. The value for `Cc1ccc(N2C(=O)NC(=O)/C(=C\c3ccc(OCC(=O)O)c(Br)c3)C2=O)cc1` was 3%. As for `Cc1ccc(-c2c3c([nH]c(=S)c2C#N)CCCC3)o1`, the figure is 8%. The value for `COc1ccccc1-n1c(C=C2C(=O)N(Cc3ccccc3)c3ccccc32)nc2ccccc2c1=O` was 9%; that for `CCOc1ccccc1C(=O)Nc1cccc(OC)c1` was 11%; that for `S=C(Nc1ccccc1)N1CCN(C(=S)Nc2ccccc2)CC1` was 9%.

For the molecule `O=C(N1CCN(C(c2ccccc2)c2ccccc2)CC1)C12CC3CC(CC(C3)C1)C2`, the inhibition was 25%. The value for `O=C1NC(=S)N(c2ccccc2)C(=O)/C1=C\C=C\c1ccccc1[N+](=O)[O-]` was 16%; that for `COc1ccc2c(c1)c(=O)oc1cc(OCc3ccc(C(=O)O)cc3)ccc12` was 19%; that for `Cc1ccc(C)n1-c1ccc(Cl)c(O)c1` was 41%.

In the case of `CCC(CC)C(=O)Nc1ccc(Cl)cc1Cl`, the inhibition is 13%. The value for `Cc1ccc([N+](=O)[O-])cc1-c1[nH]c(-c2ccc(C#N)cc2)nc1-c1ccccc1` was 57% (active); that for `O=C1OC(c2ccccc2)=N/C1=C\c1ccc(F)c(Br)c1` was 16%; that for `COc1ccc(C(=O)Nc2cccc(-c3nc4cc(C)c(C)cc4o3)c2)cc1[N+](=O)[O-]` was 52% (active). The value for `CCC(c1ccccc1)c1nnc(NC(=O)Nc2ccc(Cl)cc2Cl)s1` (stereo not given) was 12%; that for `N=C1/C(=C/c2ccc(-c3ccccc3Cl)o2)C(=O)N=C2SC(c3ccccc3)=NN12` was 56% (active); that for `COc1ccc(Nc2ccc(N)cc2)cc1` was 19%. The value for `COc1cc(/C=N/NC(=O)COc2ccc(C(C)(C)CC(C)(C)C)cc2[N+](=O)[O-])ccc1OC(=O)c1ccc([N+](=O)[O-])cc1` was 28%.

On to `CC1=NN(c2nc(-c3ccc(F)cc3)cs2)C(=O)/C1=C\c1ccc(O)cc1`, for which the inhibition is 45%. The value for `N#CC1=C(N)Oc2c(ccc3ccccc23)C1c1ccccc1Cl` (stereo not given) was 29%; that for `COc1ccc(/C=C2\SC(=S)NC2=O)cc1C` was 65% (active); that for `O=C(Nc1c(Cl)cccc1Cl)c1ccccc1` was 7%. In the case of `O=C(O)C1CCC(c2ccccc2)CC1` (stereo not given), the inhibition was 4%.

In the case of `COC(=O)CCc1cc(C(C)(C)C)c(O)c(C(C)(C)C)c1`, the inhibition is 0%. The value for `O=C(O)/C=C\C(=O)Nc1ccc(N2CCOCC2)c(C(=O)O)c1` was 5%; that for `Cc1ccc2nc(-c3ccc(NC(=O)Cc4ccc(Cl)cc4)cc3)sc2c1` was 24%. As for `Cc1ccc(NCCCC(=O)N/N=C/c2cccs2)cc1`, the figure is 12%; as for `Nc1[nH]n(-c2ccccc2)c(=O)c1N=Nc1ccc(Cl)cc1`, 9%. As for `Cc1cc(C)cc(NCc2ccc3c(c2)OCO3)c1`, the inhibition is 9%. The value for `CCOC(=O)c1sc(NC(=O)C2CC3CCC2C3)c(C(=O)OCC)c1C` (stereo not given) was 10%; that for `CCOc1cc(C(=S)N2CCCCC2)ccc1O` was 8%. As for `COc1cccc(N2C(=O)/C(=C/c3cccc(O)c3)SC2=S)c1`, the figure is 29%; as for `COc1ccc(/C=C2\SC(=S)N(CCC(=O)Nc3cc(Cl)ccc3O)C2=O)cc1`, 53% (active). As for `COc1ccc(/C=C/C(=O)Nc2ccc(I)cc2)cc1OC`, the figure is 16%; as for `O=C(COc1ccccc1Br)Nc1ccc(Cl)c(Cl)c1`, 20%; as for `CC(Oc1ccc(Br)cc1)C(=O)N/N=C/c1ccc(N(C)C)cc1` (stereo not given), 8%. On to `COc1cccc(Nc2nnc(-c3cc4cc(OC)ccc4oc3=O)s2)c1`, for which the inhibition was 43%.

Consider `Cc1cc2nn(-c3ccc(Cl)cc3)nc2cc1NC(=O)c1ccc(Cl)cc1Cl`, for which the inhibition was 58% (active). The value for `COc1cc(/C=N/N2C(=O)c3cccc4cccc(c34)C2=O)cc(I)c1O` was 13%; that for `Cc1ccc(-c2nc3ncccc3o2)cc1NC(=S)NC(=O)/C=C/c1ccccc1` was 5%. The value for `O=C(N/N=C/c1ccccc1OC(=O)c1sc2ccccc2c1Cl)c1ccc([N+](=O)[O-])cc1` was 6%.
